Legend:
Type in all cases: functional
[1] = molecular target: Solute carrier family 2, facilitated glucose transporter member 1 (Homo sapiens) (UniProt P11166); experiment: ST_JUDE_LEISH: Cytotoxicity at 2uM final concentration against transgenic Leishmania Mexicana promastigotes LmGLUT1 that are glucose transport deficient and complemented with the human glucose transporter GLUT1. Activity is measured by DNA content using SYBR green in vitro
[2] = molecular target: Hexose transporter 1 (Plasmodium falciparum) (UniProt O97467); experiment: ST_JUDE_LEISH: Cytotoxicity at 2uM final concentration against transgenic Leishmania Mexicana promastigotes LmPfHT that are glucose transport deficient and complemented with the Plasmodium falciparum hexose transporter. Activity is measured by DNA content using SYBR green in vitro
[3] = molecular target: Glucose transporter (Leishmania mexicana) (UniProt O61059); experiment: ST_JUDE_LEISH: Cytotoxicity at 2uM final concentration against transgenic Leishmania Mexicana promastigotes LmGT2 that are glucose transport deficient and complemented with the L. Mexicana glucose transporter 2. Activity is measured by DNA content using SYBR green in vitro

Chain of Solute carrier family 2, facilitated glucose transporter member 1 (Homo sapiens) (P11166 whole entry): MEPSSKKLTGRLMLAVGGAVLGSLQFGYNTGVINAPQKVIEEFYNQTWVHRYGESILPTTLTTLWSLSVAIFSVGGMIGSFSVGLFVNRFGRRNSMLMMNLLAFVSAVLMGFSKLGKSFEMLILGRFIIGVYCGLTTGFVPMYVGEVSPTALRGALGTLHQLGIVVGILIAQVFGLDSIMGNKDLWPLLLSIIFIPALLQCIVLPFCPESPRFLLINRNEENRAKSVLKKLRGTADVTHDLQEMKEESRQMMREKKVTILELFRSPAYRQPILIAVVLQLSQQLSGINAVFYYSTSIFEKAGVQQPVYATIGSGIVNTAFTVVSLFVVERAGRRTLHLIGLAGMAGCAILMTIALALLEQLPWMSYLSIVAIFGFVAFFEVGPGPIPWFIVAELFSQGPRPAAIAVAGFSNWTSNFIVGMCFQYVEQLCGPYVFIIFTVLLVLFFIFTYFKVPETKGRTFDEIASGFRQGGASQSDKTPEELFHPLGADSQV

SMILES	inhibition [1] [%]	inhibition [2] [%]	inhibition [3] [%]
CCOc1ccc(C(C)NC(=O)c2ccc(OC)c(Br)c2)cc1OCC (stereo not given)	1.14	-0.71	-0.9
Cc1cc(N[C@@H](Cc2ccccc2)C(=O)NC2CCCC2)nc(NCCOc2ccccc2)n1	1.41	-1.48	2.19
COc1ccccc1CN1CCC(NC(=O)c2ccc(-c3cccc(Cl)c3)s2)CC1	8.99	8.66	2.23
Cc1ccc2nc(-c3ccc(C(=O)NC4CCN(Cc5ccccc5)CC4)cc3)[nH]c2c1C	11.5	7.69	0.84
Cc1c(C(=O)N(C)C)sc2c1c(=O)n(Cc1ccccc1)c(=O)n2CC(=O)Nc1ccccc1F	2.21	3.39	1.57
N=C(N)NN=Cc1c[nH]c2ccc(-c3ccccc3)cc12	0.57	0.13	1.34
Cc1cc(NCCC(=O)NCCOc2ccccc2)nc(NCCc2ccc(F)cc2)n1	2.06	0.98	-2.75
COc1cc2c(cc1S(=O)(=O)c1ccc(NC(=O)Nc3ccc(F)cc3)cc1)CCN(C)CC2	3.01	2.22	3.04
NC(=O)c1ccc(-c2ccc3ccnc(N)c3c2)cc1	7.25	6.12	4.88
CN(Cc1ccccc1)C(=O)c1nn(CCCN2CCC(N3CCCC3)CC2)cc1-c1ccc(Cl)c(Cl)c1	27.6	13.7	1.65
COc1ccc2nccc(NC(=O)C3(O)CCC(NCc4ncc5c(c4Cl)OCCO5)CC3)c2n1 (stereo not given)	7.91	8.5	2.13
N=C(NCc1ccccc1)Nc1nc(-c2ccc(OCCCn3ccnc3)cc2)cs1	29.9	35.3	15.5
COc1ccc(C(=C(C)CC(C)C(=O)O)c2ccccc2)cc1 (stereo not given)	-0.12	-0.23	0.28
Cc1cc(N[C@@H](Cc2ccccc2)C(=O)NCc2cccc(F)c2)nc(NCCc2ccc(F)cc2)n1	4.47	2.55	1.36
O=C(Nc1ccnc(N2CC3CC2CN3Cc2cccc(O)c2)c1)c1ccc(F)cc1 (stereo not given)	0.07	-1.27	1.75
O=C(NCCN1CCOCC1)c1ccc(N2CCC(Oc3ccc4ccccc4c3)CC2)nc1	7.02	6.04	6.12
O=C(C=Cc1ccc(Cl)c(Cl)c1)NCCCCCN1CCCC(CCCNS(=O)(=O)c2cccc3cccnc23)C1 (stereo not given)	5.85	5.36	-0.71
COc1ccc(CN2CCC(NCc3cccc(C(F)(F)F)c3)CC2)cc1	13.2	4.48	9.6

SMILES	inhibition [1] [%]	inhibition [2] [%]	inhibition [3] [%]
N#Cc1c(N2CCN(c3ccc(F)cc3)CC2)nc(N)c2c(N)nc3c(c12)CC(=O)N3C1CC1	-2.19	5.18	13.5
Cc1ccc(C(C#N)c2ccc3c(C(F)(F)F)cc(C(F)(F)F)nc3n2)cc1 (stereo not given)	1.88	2.44	4.34
CC1CN(Cc2cccc(C#N)c2)CCN1c1ccc(NC(=O)c2cccs2)cc1 (stereo not given)	6.93	7.96	4.53
O=C(Nc1cccc(-c2ccc(-c3nc4cc(C(F)(F)F)ccc4[nH]3)cc2)c1)c1ccncc1	6.22	0.73	5.09
O=C(OCc1ccccn1)c1nc2ccccc2[nH]1	0.81	2.57	0.92
COc1ccc(CC(=O)NC(CCN2CCC3(CC2)CN(S(C)(=O)=O)c2ccccc23)c2ccc(Cl)c(Cl)c2)cc1OC (stereo not given)	3.24	3.56	2.27
O=C(c1ccccc1F)N(Cc1ccc(Cl)cc1)c1ccccn1	6.82	7.84	9.29
COc1ccc2nccc([C@@H](O)CN3CCC(NC(=O)C(c4cc5ccccc5o4)N4CCN(c5ccccc5OC)CC4)CC3)c2c1 (stereo not given in full)	1.2	0.92	-0.23
CNC(=O)c1cnc(Nc2ccc(N3CCOCC3)cc2)nc1Nc1cccc(O)c1	3.92	5.41	-1.69
CCOc1ccc(C(=O)Nc2cc(Br)c3c(c2)CNCC3)cc1C#N	6.36	5.03	5.78
COc1ccc(Nc2ccnc3cc(Cl)ccc23)cc1OC	10.1	10.7	7.28
Cc1cccc2nc(-c3ccc(-c4cccc(CN5CC(C)OC(C)C5)c4)s3)[nH]c12 (stereo not given)	7.69	6.31	4.91
COc1ccc(CNc2nc(NCc3ccccc3)c3cc(OC)c(OC)cc3n2)cc1OC	4.35	5.92	0.89
COc1cccc2cc(C(=O)N[C@@H](CC(C)C)C(=O)Nc3cc(F)ccc3Br)oc12	1.51	0.34	0.22
O=C(/C=C/c1ccc(Cl)cc1)NCCCCCN1CCCC(C(=O)Nc2ccc(Cl)c(Cl)c2)C1 (stereo not given)	0.22	1.61	1.59
COc1ccc(CNC(=O)c2cc3c(=O)n4ccccc4nc3n(CCc3ccccc3)c2=N)cc1	15.5	12	9.96
O=C(/C=C/c1ccc(Cl)c(Cl)c1)NCCCCCN1CC[C@H](NC(=O)/C=C/c2ccccc2)C1	0.76	0.86	-0.08

Source: ChEMBL document CHEMBL3433997, “St. Jude Leishmania screening dataset” (2016)
